# Measured values published in PubChem BioAssay AID684 (PCMD, 2007).
# Hit rate of the full screen: of about 62,000 compounds, about 95 (0.2%) were called active. This is one part of a sample in which actives are shown more often than they occur. Rule as the data show it: active = inhibition above about 20% (passing the limit was not always enough); inactive = the rest.
# Biological target: Coagulation factor XII (Homo sapiens) (UniProt P00748)
# Test: human factor XIIa inhibitors, primary screen, biochemical, pooled compound mixtures, fluorogenic substrate (AID 684);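 also: 0% = enzyme without compound and 100% = no enzyme blank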
# Details: purified FXIIa, at 5 µM, active compounds read high
# Chain of Coagulation factor XII (Homo sapiens) (P00748 20-372 limits assumed): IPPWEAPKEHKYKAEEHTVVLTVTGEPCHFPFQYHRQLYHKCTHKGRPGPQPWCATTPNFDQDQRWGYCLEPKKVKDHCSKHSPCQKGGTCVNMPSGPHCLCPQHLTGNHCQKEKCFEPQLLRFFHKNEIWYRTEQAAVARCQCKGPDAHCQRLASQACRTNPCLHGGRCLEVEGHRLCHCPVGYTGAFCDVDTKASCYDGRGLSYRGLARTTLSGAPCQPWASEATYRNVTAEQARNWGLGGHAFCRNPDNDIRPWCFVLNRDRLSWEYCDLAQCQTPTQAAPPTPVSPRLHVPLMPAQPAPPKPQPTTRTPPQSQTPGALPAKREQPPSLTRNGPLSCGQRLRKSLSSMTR
# Chain of Coagulation factor XII (Homo sapiens) (P00748 373-615 limits assumed): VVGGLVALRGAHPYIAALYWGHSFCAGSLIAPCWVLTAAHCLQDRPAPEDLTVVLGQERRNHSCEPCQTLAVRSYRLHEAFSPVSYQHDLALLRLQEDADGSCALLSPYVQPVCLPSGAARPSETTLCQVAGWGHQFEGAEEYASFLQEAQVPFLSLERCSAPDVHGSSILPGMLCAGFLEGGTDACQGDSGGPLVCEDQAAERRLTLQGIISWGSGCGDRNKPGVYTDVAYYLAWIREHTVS
row,SMILES,inhibition
1,CC(C)Cn1c(CN(Cc2ccccc2)Cc2ccccc2)nc2c1c(=O)n(C)c(=O)n2C,2.03% (inactive)
2,Cc1ccc(-n2ncc3c(=O)[nH]cnc32)c(C)c1,20.5% (active)
3,CC(=O)Cc1nsc(NC(=O)c2csc3c2CCCC3)n1,-19% (inactive)
4,CCC(Sc1nncn1C)C(=O)Nc1nnc(-c2ccc(Cl)cc2)s1 (stereo not given),15.7% (inactive)
5,c1ccc(-c2noc(-c3cccs3)n2)nc1,3.97% (inactive)
6,CCC1CCCCN1CCNS(=O)(=O)c1ccc2c(c1)CCN2C(C)=O (stereo not given),-15.6% (inactive)
7,Cc1nn(-c2ccccc2)c(CC(C)(C)C(=O)O)c1C(=O)O,-11.5% (inactive)
8,N#Cc1ccc(CSc2nnc(-c3ccccn3)n2-c2ccc(Cl)cc2)cc1,-14.6% (inactive)
9,Cc1noc(C)c1S(=O)(=O)N(CC(=O)NCc1ccc(Cl)cc1)c1ccc2c(c1)OCO2,-1.99% (inactive)
10,COc1ccccc1C(=O)C(O)c1ccccc1OC (stereo not given),5.88% (inactive)
11,CC1(C)CC(=O)c2sc(N)nc2C1,4.78% (inactive)
12,CC(=O)Nc1ccn(Cc2c(F)cccc2Cl)n1,1.78% (inactive)
13,Nn1c(SCC(=O)NC(=O)NC2CCCC2)nnc1-c1ccccc1F,3.32% (inactive)
14,CCN1CCCC1CNC(=O)Cn1cnc2ccc(S(=O)(=O)N3CCC(C)CC3)cc2c1=O (stereo not given),9.9% (inactive)
15,CCc1nc(C)cn1S(=O)(=O)c1cc(OC)c(C)cc1C,9.21% (inactive)
16,N#Cc1ccc(OCCN2C(=O)NC3(CCSC3)C2=O)cc1 (stereo not given),18.5% (inactive)
17,CC/C(=N\O)C(C)(C)/[N+]([O-])=C/c1ccc(Br)cc1,8.49% (inactive)
18,COCCNC(=O)CSc1nc2c(n1-c1ccccc1)CCCC2,1.41% (inactive)
19,O=C(/C=N/O)Nc1ccccc1,1.18% (inactive)
20,CC(=O)NCC(=O)N(C)C(C(=O)Nc1ccc2c(c1)OCCO2)c1ccccc1 (stereo not given),16.7% (inactive)
21,O=C1CN(C(=O)COC(=O)C2CC(=O)N(Cc3ccco3)C2)c2ccccc2N1 (stereo not given),-15.4% (inactive)
22,Cc1cc(C)c(C#N)c(SCS(=O)c2ccc(C(C)(C)C)cc2)n1 (stereo not given),4.64% (inactive)

row,SMILES,inhibition
1,Cc1ccc2[nH]c(=O)c(-c3nc4c(C)cccn4c3NCc3ccco3)cc2c1,-0.355% (inactive)
2,CCOC(=O)C1CCN(C(=O)CC2C(=O)N(Cc3ccccc3)C(C)c3nc4ccccc4n32)CC1 (stereo not given),4.71% (inactive)
3,O=C(CN1C(=O)COc2ccccc21)NCCN1CCc2ccccc2C1,2.87% (inactive)
4,CCCCn1c(=S)[nH]c2ncccc2c1=O,4.05% (inactive)
5,CCC(=O)N1CCN=C1SCc1ccc(F)cc1,11.4% (inactive)
6,Cc1ccc(-c2nn(-c3ccccc3)cc2CN(Cc2ccccc2)C(=O)CCC(=O)O)o1,1.27% (inactive)
7,Cn1nnc(NC(=O)CSc2ncn[nH]2)n1,4.66% (inactive)
8,COc1ccc(NC(=O)CN(C)S(=O)(=O)c2ccccc2)cc1OC,19.2% (inactive)
9,CCC1=[N+]([O-])C(C)(/C(C)=N\O)N(O)C1(C)C (stereo not given),-9.09% (inactive)
10,CC(=O)Nc1ccc(S(=O)(=O)N2CCC(N(C)CCC(C)C)CC2)cc1,-1.44% (inactive)
11,CCCC(NS(=O)(=O)c1ccc(OC)cc1)C(=O)O (stereo not given),10.4% (inactive)
12,COc1cccc(Oc2ccc(N)cc2)c1,-12.6% (inactive)
13,c1ccc(CCC2=NCCn3cccc32)cc1,6.93% (inactive)
14,COc1cccc(N(CC(=O)Nc2cccc(N(C)S(C)(=O)=O)c2)S(C)(=O)=O)c1,-3.08% (inactive)
15,Cc1ccc(Cn2ccc(NC(=O)C3C4CCC(C4)C3C(=O)O)n2)cc1 (stereo not given),-2.65% (inactive)
16,COC(=O)C(C)N(C#N)c1nc(C)nc(C)n1 (stereo not given),9.14% (inactive)
17,CCOC(=O)Cc1c(C)nc2c(C#N)c(C)nn2c1C,-16% (inactive)
18,O=C(NCCCNCc1ccccc1)c1ccc(/C=N/O)nc1,1.86% (inactive)
19,O=C1CC(N2CCN(C(c3ccccc3)c3ccccc3)CC2)C(=O)N1 (stereo not given),1.87% (inactive)
20,O=C(c1cc(-c2ccc(O)cc2)on1)N1CCCc2ccccc21,3.9% (inactive)
21,Cc1ccc(S(=O)(=O)c2c(N)n(C)c3nc4ccccc4nc23)cc1,-4.52% (inactive)
22,CC(C)C(=O)Nc1c(C(=O)c2ccc(F)cc2)oc2ccccc12,-2.16% (inactive)

row,SMILES,inhibition
1,CCOCC(=O)NCc1ccc2c(c1)cc(C)n2C,5.58% (inactive)
2,Brc1ccc(OCCn2ccnc2)cc1,10.3% (inactive)
3,CCCS(=O)(=O)N1CCCC(C(=O)NCCN2CCCCC2C)C1 (stereo not given),1.05% (inactive)
4,COc1ccc(-n2ncc3c(N4CCCc5ccccc54)ncnc32)cc1,-15% (inactive)
5,CC1=C(C(N)=O)C(c2ccc3c(c2)OCO3)n2nc(-c3cccc(C)c3)nc2N1 (stereo not given),6.61% (inactive)
6,CCOc1ccc2[nH]c(=O)c(CN(CCCO)C(C)=O)cc2c1,-3.55% (inactive)
7,COc1ccc(N2CC(C)Cn3c2nc2c3c(=O)n(Cc3ccccc3F)c(=O)n2C)c(OC)c1 (stereo not given),10.8% (inactive)
8,CC1CCC(NC(=O)c2ccc(N3CCCC3=O)cc2)CC1 (stereo not given),-12.2% (inactive)
9,CCOC(=O)N1CCC(NC(=O)c2cnn3ccccc23)CC1,2.9% (inactive)
10,Cc1ccc(-n2ncc3c(N4CCN(c5ccc(F)cc5)CC4)ncnc32)c(C)c1,2.92% (inactive)
11,COC(=O)CSc1nc(C2CC2)nc2ccccc12,-5.91% (inactive)
12,C=CCNC(=O)CCCC(=O)NCC=C,0.65% (inactive)
13,COc1ccccc1N1CCN(C(=O)c2c(-c3c(Cl)cccc3Cl)noc2C)CC1,-18.6% (inactive)
14,CC1CCCCC1NC(=O)CSc1nnc(N)s1 (stereo not given),4.21% (inactive)
15,O=C(CCCn1c(=O)[nH]c2cc(Cl)ccc2c1=O)NCCN1CCN(c2ccccc2)CC1,6.45% (inactive)
16,Cc1ccc(S(=O)(=O)Nc2ccc3ncccc3c2)cc1,-13.2% (inactive)
17,Cc1ccc2cccc(O)c2[n+]1[O-],6.81% (inactive)
18,COCc1cc(C)nc(SCC(=O)Nc2cccc(C)c2)c1C#N,21.5% (active)
19,Cc1noc(C)c1C(=O)NC(C)c1ccc2c(c1)OCO2 (stereo not given),4.17% (inactive)
20,COC(=O)c1cccc(NC(=O)CSc2nc(C)cc(=O)[nH]2)c1,9.59% (inactive)
21,CC(=O)NS(=O)(=O)c1ccccc1,7.57% (inactive)
